Screens: PubChem, several laboratories
ssDAF12 agonist = activates DAF-12 receptor from parasite S. stercoralis | activation, % at 6.8 µM | 370,000 tested, 1% active | HEK293 ssDAF-12/GRIP1 lit1-tk-luc reporter, luminescence; % of 3 µM dafachronic acid response;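 active = activation above the mean over all tested compounds plus 3 SD, cut at about 0.9% in these data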;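 note: 0% = DMSO-only wells and 100% = 3 µM delta7-dafachronic acid wells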
Wnt bcat act = activates Wnt/beta-catenin signaling in a reporter cell assay; activator, plate reader; activation, % at 9.35 µM; 300,000 tested, 1.2% active; AID 743398; in the data active = activation above about 30%, passing the limit was not always enough; inconclusive = no clear call, values can overlap the other calls;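 note: 0% = neutral control wells and 100% = positive control wells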
esBAF inh = inhibitors of esBAF chromatin remodeling in mouse ES cells; Bmi1-luciferase knock-in reporter, 24 h; 100% = twice the neutral-well signal; reporter increase, % at 12.5 µM; 350,000 tested, 2% active; in the data active = activation above about 40%; inconclusive = no clear call, values can overlap the other calls;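 note: 0% = median of the plate's neutral control wells and 100% = double that signal; a rise in the Bmi1 reporter signal indicates esBAF inhibition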
hcDAF12 agonist = H. contortus DAF-12 activation, primary screen; HEK293 hcDAF-12 lit1-tk-luc reporter, luminescence; 0% DMSO, 100% Δ7-dafachronic acid; 370,000 tested, 1.4% active; activation, % at 6.8 µM;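 active = activation above the mean of all tested compounds plus 3 SD, cut at about 5.5% in these data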;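 note: 100% = response to 3 µM Δ7-dafachronic acid high control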
DAX1 StAR inh = blocks DAX1 repression of SF-1 activated StAR promoter; HEK293T StAR-luciferase reporter, SF-1/DAX-1 repression relief; inhibition, % at 6.8 µM; 370,000 tested, 1.1% active;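 active = inhibition above the mean over all tested compounds plus 3 SD, cut at about 3.6% in these data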;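 note: 0% = DAX-1 cells with DMSO and 100% = cells lacking DAX-1 with DMSO; higher inhibition means more luminescence from relief of DAX-1 repression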
hgDAF12 agonist = hgDAF-12 agonism, primary luciferase screen | activation, % at 6.8 µM | HEK293 GAL4-hgDAF12 UAS-luciferase reporter, agonist luminescence; normalized to butyrate control | 370,000 tested, 1.8% active | AID 687014;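 active = activation above a cutoff set at the mean of all screened compounds plus 3 SD, cut at about 10% in these data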;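 note: 0% = DMSO wells and 100% = sodium butyrate wells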
The depositor's hits bear a star; ? = inconclusive; · = not tested or not shown. In the library only some 4.2% were active in any assay of this set; here they are far more common.

SMILES	ssDAF12 agonist	Wnt bcat act	esBAF inh	hcDAF12 agonist	DAX1 StAR inh	hgDAF12 agonist
Cc1ccc(Cc2c(-c3ccc(Cl)cc3)nc3ccc(Br)cn23)cc1	0	8	?	1	3	8
CC1CC(C)CN(C(=O)c2ccc3ccccc3c2)C1 (stereo not given)	-1	1	·	0	-1	-1
Nc1[nH]c(C(=O)c2ccc(Br)cc2)c(-c2ccc(Br)cc2)c1C(=O)NCCc1c[nH]c2ccccc12	0	-1	·	1	0	2
O=S(=O)(c1cccs1)N1CN(Cc2ccc(Cl)cc2)c2nc3ccccc3nc21	-1	·	54*	1	1	4
Cc1ccc(-c2csc(NC(=O)c3cccc(S(=O)(=O)N4CCN(C)CC4)c3)n2)cc1	-1	-8	17	1	0	3
Cc1ccc(C(=O)n2nc(-c3cccnc3)nc2N)cc1	-1	·	·	-1	-1	10
O=C(Nc1ccc2c(c1)OCO2)c1c(F)c(F)c(F)c(F)c1F	-1	·	-2	-1	0	4
O=c1cc(-c2ccccc2)oc2ccccc12	-1	2	56*	0	3	7
O=Cc1ccc2cccnc2n1	2.0*	3	-4	6.1*	0	1
CN1c2ccc(-c3ccccc3)cc2[C@H]2[C@H](CCN2C(=O)c2ccccc2)[C@@H]1CO	·	·	2	·	·	·
Cc1nnc(SCC(=O)c2cc(C)n(-c3ccc4c(c3)OCO4)c2C)s1	-1	12	70*	1	-1	2
Nc1ccc(S(N)(=O)=O)cc1N	1	3	11	4	3	13*
C[C@H]1CN([C@@H](C)CO)C(=O)c2c(c3ccccc3n2C)-c2ccccc2CO[C@H]1CN(C)C(=O)Nc1ccc2c(c1)OCO2	·	·	60*	·	·	·
C=CCn1c(SCC(=O)Nc2ccc3c(c2)OCO3)nnc1-c1ccccc1	-1	0	-8	-2	-2	0
COc1ccc(-c2cc3nc(C)c(C)c(N4CCN(C(=O)c5ccoc5)CC4)n3n2)cc1	0	-5	4	-1	-4	1
COCC#Cc1cnc2c(c1)C(=O)N([C@H](C)CO)C[C@@H](C)[C@@H](CN(C)S(=O)(=O)c1cn(C)cn1)O2	·	·	1	·	·	·
CCn1c(SCc2nc3ccccc3s2)nnc1-c1ccccc1	1	·	46*	5	0	6
O=C(COc1cc(F)ccc1[N+](=O)[O-])Nc1ccc2c(c1)OCO2	-1	22	57*	0	-1	2
CC(C)NC(=O)N(C)C[C@@H]1Oc2ccc(NC(=O)Cn3cnnn3)cc2CC(=O)N([C@@H](C)CO)C[C@H]1C	·	·	-2	·	·	·
Fc1cccc(Cc2c(-c3ccccc3)nc3c4ccccc4ccn23)c1	1.4*	12	·	4	1	5
Cc1cc(C(=O)Nc2cccc(-c3ccc(N4CCOCC4)nn3)c2)ccc1[N+](=O)[O-]	-1	27	·	3	-2	0
CO[C@@H]1CN(C)C(=O)c2cc(NC(=O)C3CCC3)ccc2OC[C@@H](C)N(C(=O)NC(C)C)C[C@@H]1C	·	·	1	·	·	·
C[C@@H]1CN([C@H](C)CO)C(=O)c2cc(NC(=O)C3CCCCC3)ccc2O[C@@H](C)CCCCO[C@@H]1CN(C)S(=O)(=O)c1ccc(F)cc1	·	·	3	·	·	·
O=C(C[C@H]1C=C[C@H](NC(=O)c2ccncc2)[C@H](CO)O1)NCCc1ccncc1	·	·	1	·	·	·
Cc1cc(C)cc(NC(=O)C2CCN(C(=O)[C@@H]3Cc4ccccc4CN3)CC2)c1	-1	2	4	0	0	1
SMILES	ssDAF12 agonist	Wnt bcat act	esBAF inh	hcDAF12 agonist	DAX1 StAR inh	hgDAF12 agonist
O=C(C1CCCCC1)N1C[C@@H]2[C@H](c3ccccc31)[C@H](CO)N2Cc1ccccc1Cl	·	·	3	·	·	·
CCCCCc1nnc(NC(=O)C2COc3ccccc3O2)s1 (stereo not given)	-1	2	9	5.6*	2	4
COc1ccccc1NS(=O)(=O)c1cc(NC(=O)c2ccncc2)ccc1N1CCOCC1	-2	2	·	-3	0	-2
O=C(NC1CCCC1)[C@@H]1[C@@H](CO)[C@@H]2Cn3c(ccc(-c4ccncc4)c3=O)[C@@H]2N1CC1CC1	·	·	-3	·	·	·
Cc1ccc2c(c1)sc1nc(=O)n(-c3cccc(Cl)c3)c(=O)n12	-1	·	69*	2	1	4
O=C(Nc1ccc(Cl)cc1)N[C@@H]1CC[C@@H](CCn2cc(C3(O)CCCC3)nn2)O[C@@H]1CO	·	·	7	·	·	·
Cc1ccc(C(=O)NC2=NCCS2)cc1	0	50*	·	3	3	9
COc1cccc(CN(C(=O)c2cc3ccccc3oc2=O)C2CC2)c1	-1	?	57*	-1	1	3
O=C(CSc1ccc(-c2nc3ccccc3[nH]2)cn1)Nc1ccc2c(c1)OCCO2	·	·	46*	·	·	·
O=C(Nc1ccccc1)C1Cc2ccccc2CN1C(=O)c1ccco1 (stereo not given)	1.0*	·	9	6.3*	3	13*
C/C(=N\NC(=O)C1CCCC1)c1ccc(NC(=O)C(F)(F)F)cc1	-1	-2	-6	1	-1	4
C[C@@H](NC(=O)C[C@H]1C[C@H]2c3cc(NS(C)(=O)=O)ccc3O[C@H]2[C@@H](CO)O1)c1ccccc1	·	·	1	·	·	·
COc1ccc(/C=C/C(=O)Nc2ccccc2C(=O)N2CCCC2)cc1	-2	·	56*	0	1	0
O=C(CNC(=O)c1ccccc1F)Nc1ccc2c(c1)CCC2	-1	-3	?	0	2	3
O=C(Nc1ccc2c(c1)oc1ccccc12)c1ccncc1	-2	?	32	-1	0	-1
CCCCC#Cc1ccc2c(c1)COc1c3ccccc3nn1-2	-1	23	71*	1	1	5
O=c1cc(CCl)[nH]c2nc3ccccc3n12	0	-4	·	-1	0	-2
CCOc1ccc(-c2ccc(SCc3ccccn3)nn2)cc1	-2	0	·	4	1	10
COc1ccc(-c2cc3c(=O)n(CC(=O)NCCCN4CCC(N5CCCCC5)CC4)nc(C)n3n2)cc1	-1	-1	-3	0	4.5*	1
CN1/C(=C\C=C2/C(=O)Oc3ccccc3C2=O)C(C)(C)c2ccccc21	-1	52*	·	0	0	0
COC(=O)c1ccccc1NC(=O)c1c(O)c2c([nH]c1=O)CCCC2	-1	4	0	-2	0	2
Cc1nnc2ccc(-c3cccc(NC(=O)c4ccco4)c3)nn12	-2	0	-5	0	-1	0
Cc1csc(SCC(=O)Nc2nc3ccccc3s2)n1	0	-2	47*	0	1	4
C[C@@H]1CCCCO[C@@H](CN(C)CC2CCCCC2)[C@H](C)CN([C@H](C)CO)C(=O)c2cc(NC(=O)NC3CCCCC3)ccc2O1	·	·	0	·	·	·
Cc1ccc2nc(C(C)(C)C)c(Cc3ccccc3C(F)(F)F)n2c1	0	-1	-9	1	0	2
N#CCC(=O)N/N=C\c1cc(Br)ccc1OC/C=C/c1ccccc1	0	?	22	2	1	3
